Screens: PubChem, Broad Institute
NOMO-1 viab: STK33 inhibitor candidate reducing NOMO-1 cell viability. inhibition, % (concentration not given with the values). hit rate 7.5% among 37,000. NOMO-1 AML viability, CellTiter-Glo luminescence, 72 h; in the data active = inhibition above about 80%; inconclusive = no clear call, values can overlap the other calls
PD-1 reversal: reversal of PD-1 mediated T-cell inhibition | primary human CD4 T cells, PD-L1 beads, CellTiter-Glo 96 h | activation, % (concentration not given with the values) | 29,000 tested, under 10 active; call rule not given here;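 also: 0% = median vehicle wells and 100% = positive control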
Shh pathway inh: Sonic Hedgehog pathway inhibition | inhibition, % (concentration not given with the values) | Shh-LIGHT2 Gli-luciferase reporter, 30 h | hit rate 2.1% among 22,000;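 active = mean inhibition across valid replicates above about 65%, limit read from the data; inconclusive = mean under the limit, yet half or more replicates past it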;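 also: pathway switched on by Shh-conditioned medium diluted 1 in 25 in low serum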
MITF inhib: blocks MITF activity; hit rate 0.28% among 37,000; inhibition, % (test concentration not listed); TRPM1 promoter luciferase, luminescence, 24 h; in the data active = inhibition above about 85%; inconclusive = no clear call, values can overlap the other calls; inactive = below about 68%;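 also: human melanocyte line stably carrying TRPM1 promoter luciferase reporter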
Starred values were filed as active, the others as inactive; ? = inconclusive; nt = no result shown; ! = a repeat was not active. A selection: hits, their analogues and other compounds. The true share with any hit is near 8.1%.

SMILES | NOMO-1 viab | PD-1 reversal | Shh pathway inh | MITF inhib
COc1ccc(OC)c(NC(=O)Cn2cc(C(=O)C3CCCCC3)c3ccccc32)c1 | 14 | -3 | nt | 51
CCOC(=O)CSc1nc2c(c(=O)n1-c1ccccc1OC)C1(CCCC1)Cc1ccccc1-2 | -6 | 1 | nt | 11
C[C@H](CO)N1C[C@H](C)[C@H](CN(C)Cc2ccc(C(F)(F)F)cc2)Oc2ccc(NS(=O)(=O)c3ccccc3)cc2C1=O | 29 | -3 | 11 | 0
CCOc1ccc(C)cc1S(=O)(=O)n1cnc2ccccc21 | 127* | -1 | nt | 38
C[C@@H]1CN([C@H](C)CO)C(=O)c2cccc(NC(=O)c3nc4ccccc4s3)c2O[C@H]1CN(C)Cc1ccc(C(=O)O)cc1 | 11 | -1 | -17 | 5
C[C@@H]1CN([C@H](C)CO)C(=O)c2cc(NS(=O)(=O)c3ccc(F)cc3)ccc2O[C@@H]1CN(C)Cc1ccc(-c2ccccc2)cc1 | 118* | 0 | nt | 5
Cc1ccc(S(=O)(=O)N(C)C[C@@H]2Oc3ccc(NC(=O)Nc4ccc(C(F)(F)F)cc4)cc3C(=O)N([C@@H](C)CO)C[C@H]2C)cc1 | 75 | 1 | -8 | -2
OC(c1nc2ccc(Cl)cc2[nH]1)C(O)c1nc2ccc(Cl)cc2[nH]1 (centres undefined) | 60 | -1 | nt | -4
COc1ccc(-c2cc(C(F)(F)F)nc(SCC(=O)Nc3ccc4c(c3)CCC4)n2)cc1OC | 71 | nt | nt | -9
CC(=O)C1C(=O)[C@@H]2[C@H]3c4c[nH]c5cccc(c45)C[C@H]3C(C)(C)N2C1=O (some centres undefined) | 131* | -14 | 77* | 9
COc1ccc(S(=O)(=O)Nc2cccc3c2O[C@@H](CN(C)Cc2ccc(C(=O)Nc4ccccc4N)cc2)[C@H](C)CN([C@H](C)CO)C3=O)cc1 | 72 | -2 | nt | -2
CC(=O)N/C(=C\c1ccccc1)C(=O)Nc1cccc(C#N)c1 | -3 | -1 | 25 | 2
CCOc1ccc(C2C3=C(CCCC3=O)NC3=C2C(=O)CCC3)cc1 | 5 | 0 | -4 | 7
C[C@H](CO)N1C[C@H](C)[C@H](CN(C)Cc2ccccc2)Oc2c(NC(=O)Nc3ccc(C(F)(F)F)cc3)cccc2C1=O | 74 | nt | 22 | -1
COc1ccc2c(C)nc(Nc3nc(C)cc(=O)[nH]3)nc2c1 | 117* | -1 | nt | 35
C[C@@H]1CN([C@H](C)CO)C(=O)c2cccc(NC(=O)NC3CCCCC3)c2O[C@@H]1CN(C)Cc1ccc(C(F)(F)F)cc1 | 29 | -1 | -22 | -5
C[C@@H]1CN([C@H](C)CO)C(=O)c2cc(NC(=O)Nc3ccc(C(F)(F)F)cc3)ccc2O[C@@H]1CN(C)S(=O)(=O)c1ccccc1 | 45 | -1 | 27 | 50
C[C@@H]1CN([C@@H](C)CO)C(=O)c2cccc(NC(=O)Nc3ccccc3)c2O[C@H]1CN(C)Cc1ccc2c(c1)OCO2 | 89* | -4 | -36 | 42
CCOC(=O)c1cnc2c(OC)cccc2c1NC1CCCCC1 | 118* | -6 | ? | 70
C[C@H](CO)N1C[C@H](C)[C@H](CN(C)C(=O)Nc2ccc(F)cc2)Oc2c(NC(=O)Nc3ccc(C(F)(F)F)cc3)cccc2C1=O | 103* | 1 | -5 | 26
C[C@@H]1CN([C@H](C)CO)C(=O)c2cccc(NC(=O)Nc3ccc(C(F)(F)F)cc3)c2O[C@H]1CN(C)Cc1ccc(Cl)c(Cl)c1 | 104* | -6 | -7 | 42
C[C@@H]1CN([C@@H](C)CO)C(=O)c2cccc(NC(=O)Nc3ccc(C(F)(F)F)cc3)c2O[C@H]1CN(C)C(=O)Nc1ccc2c(c1)OCO2 | 89* | nt | -67 | 34
CSc1ccc2c(c1)C(N1CCN(C)CC1)Cc1ccccc1S2 (centres undefined) | 143*! | -1 | 70* | -16
C/C=C/C1=C(Cl)C(=O)[C@@H](O)[C@@]1(O)C(=O)OC | 108* | -9 | 48 | 23
C[C@@H]1CN([C@H](C)CO)C(=O)c2cc(NC(=O)Nc3ccc(F)cc3)ccc2O[C@H]1CN(C)Cc1ccc(-c2ccccc2)cc1 | 126* | -11 | nt | 5
SMILES | NOMO-1 viab | PD-1 reversal | Shh pathway inh | MITF inhib
C[C@@H]1CN([C@@H](C)CO)C(=O)c2cccc(NC(=O)Nc3ccccc3)c2O[C@H]1CN(C)Cc1ccc(Oc2ccccc2)cc1 | 113* | -4 | -109 | 58
COc1ccc(NC(=O)CSc2ncnc3sc4c(c23)CCC(C)C4)c([N+](=O)[O-])c1 (centres undefined) | 5 | 0 | nt | -14
COc1ccc(OC)c(-n2c(=S)[nH]c3cc(C(=O)N4CCC(C(N)=O)CC4)ccc3c2=O)c1 | 6 | 4 | -23 | 6
C[C@@H]1CN([C@@H](C)CO)C(=O)c2cccc(NC(=O)Nc3ccc(C(F)(F)F)cc3)c2O[C@@H]1CN(C)C(=O)Nc1cccc2ccccc12 | 66 | -1 | -5 | 8
O=C1C(SCCO)=C(SCCO)C(=O)c2ccccc21 | 114* | nt | 104* | 103*
COc1ccc(C(=O)CSc2ncnc3sc4c(c23)CCCC4)cc1 | 27 | -1 | nt | 21
Cc1ccc(NC(=O)c2ccc(OC(=O)CN3C(=O)c4ccccc4C3=O)cc2)cc1 | 43 | nt | nt | -74
O=C(Nc1ccccc1)c1ccc(S(=O)(=O)c2cccc(S(=O)(=O)N3CCOCC3)c2)cc1 | 12 | 3 | nt | 19
NNC(=O)Cn1c2ccccc2c2ccccc21 | 100* | -3 | nt | 3
CCCn1c(-c2ccc(F)cc2)n[nH]c1=O | -16 | 1 | 8 | -6
C[C@H](CO)N1C[C@H](C)[C@H](CN(C)C(=O)Nc2ccc(F)cc2)Oc2ccc(NC(=O)Nc3ccc(C(F)(F)F)cc3)cc2C1=O | 112* | -3 | 69* | 49
CCc1cc(C(=O)OC)c(NC(=O)c2cc(-c3cccnc3)nc3ccc(Br)cc23)s1 | 89* | 1 | nt | 12
CCC(=O)[C@@]1(C)[C@H](C)C[C@H]2[C@@H]3CCC4=CC(=O)C=C[C@]4(C)[C@H]3[C@@H](O)C[C@@]21C | 10 | nt | 65* | -13
C[C@H]1CN([C@@H](C)CO)C(=O)Cc2cc(NS(=O)(=O)c3ccc(Cl)cc3)ccc2O[C@@H]1CN(C)Cc1ccc(Cl)c(Cl)c1 | 84* | -1 | 40 | 27
CC1OC(OC2C(CO)OC(OC(=O)[C@]34CCC(C)(C)CC3C3=CCC5[C@@]6(C)CC[C@H](OC7OC(C)C(OC8OCC(O)(COC9OCC(O)C(OC%10OCC(OC%11OCC(O)(CO)C%11O)C(O)C%10O)C9O)C8O)C(O)C7O)C(C)(C)C6CC[C@@]5(C)[C@]3(C)CC4)C(O)C2O)C(O)C(O)C1O (some centres undefined) | 100* | -3 | 3 | -6
CCc1cccc(C)c1NC(=O)CSc1nc2sc3c(c2c(=O)n1C)CCC(C)C3 (centres undefined) | 95* | nt | nt | 7
C[C@H](CO)N1C[C@H](C)[C@H](CN(C)Cc2ccc(C(=O)Nc3ccccc3N)cc2)Oc2ccc(NC(=O)C3CCCCC3)cc2CC1=O | 141* | -3 | nt | 15
COc1ccc(CN2C(=O)C(O)(CC(=O)c3cccs3)c3ccccc32)cc1OC (centres undefined) | 106* | 0 | nt | 5
COC(=O)COc1ccc(S(=O)(=O)NC2CCCCCC2)cc1 | 119* | -6 | nt | -22
CCOC(=O)CSc1n[nH]c(-c2ccc(Cl)cc2)n1 | 119* | 0 | nt | -54
COC(=O)[C@@H](O)[C@H]1[C@@]2(C)C[C@]3(O)C4[C@@H](O[C@]56CC(=O)O[C@@H](c7ccoc7)[C@@]5(C)CCC([C@]46O)[C@]13C)[C@H]2O (some centres undefined) | nt | nt | 5 | nt
C[C@H]1CN([C@@H](C)CO)C(=O)Cc2cc(NS(=O)(=O)c3ccccc3)ccc2O[C@@H]1CN(C)Cc1ccc(Cl)c(Cl)c1 | 122* | nt | 25 | 21
